In the supplement of paper PMC6411743:
± gives the standard deviation of the averaged measurements. Of roughly 6,200 targets only a part is listed; those with the largest changes were picked by preference.

Compound: Nc1ncnc2c1ncn2[C@@H]1O[C@H](COP(=O)(O)OP(=O)(O)NP(=O)(O)O)[C@@H](O)[C@H]1O [adenylyl imidodiphosphate]
Assay: NP40-soluble protein abundance relative to vehicle (solubility fold change) (ratio); higher = more soluble protein in presence of AMP-PNP
How it was run: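 In three independent experiments, Jurkat crude lysate made by Dounce homogenisation was treated for 10 min at room temperature and then 3 min at 37 °C with eight concentrations ranging from 0.1 to 10 mM. It was then solubilised with 0.8% NP40 plus benzonase for 60 min at 4 °C and ultracentrifuged. The supernatant was TMT-labelled for LC-MS/MS, and each value is the fold change against the detergent-processed vehicle for the same replicate, using vsn-normalised intensities.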

Chain of UniProt P24864 (P24864 whole entry, one chain of several): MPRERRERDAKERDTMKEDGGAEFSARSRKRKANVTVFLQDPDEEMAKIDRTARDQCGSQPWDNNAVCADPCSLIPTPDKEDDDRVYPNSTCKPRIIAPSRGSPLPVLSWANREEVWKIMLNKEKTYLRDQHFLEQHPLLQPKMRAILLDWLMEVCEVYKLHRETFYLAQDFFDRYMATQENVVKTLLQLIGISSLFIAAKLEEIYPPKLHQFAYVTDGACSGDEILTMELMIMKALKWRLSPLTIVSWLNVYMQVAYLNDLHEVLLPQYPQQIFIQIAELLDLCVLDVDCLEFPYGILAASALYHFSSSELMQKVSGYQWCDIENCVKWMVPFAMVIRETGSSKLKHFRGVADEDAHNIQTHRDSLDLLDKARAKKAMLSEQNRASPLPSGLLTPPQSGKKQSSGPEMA
Chain of UniProt Q96SB4 (Q96SB4 whole entry, one chain of several): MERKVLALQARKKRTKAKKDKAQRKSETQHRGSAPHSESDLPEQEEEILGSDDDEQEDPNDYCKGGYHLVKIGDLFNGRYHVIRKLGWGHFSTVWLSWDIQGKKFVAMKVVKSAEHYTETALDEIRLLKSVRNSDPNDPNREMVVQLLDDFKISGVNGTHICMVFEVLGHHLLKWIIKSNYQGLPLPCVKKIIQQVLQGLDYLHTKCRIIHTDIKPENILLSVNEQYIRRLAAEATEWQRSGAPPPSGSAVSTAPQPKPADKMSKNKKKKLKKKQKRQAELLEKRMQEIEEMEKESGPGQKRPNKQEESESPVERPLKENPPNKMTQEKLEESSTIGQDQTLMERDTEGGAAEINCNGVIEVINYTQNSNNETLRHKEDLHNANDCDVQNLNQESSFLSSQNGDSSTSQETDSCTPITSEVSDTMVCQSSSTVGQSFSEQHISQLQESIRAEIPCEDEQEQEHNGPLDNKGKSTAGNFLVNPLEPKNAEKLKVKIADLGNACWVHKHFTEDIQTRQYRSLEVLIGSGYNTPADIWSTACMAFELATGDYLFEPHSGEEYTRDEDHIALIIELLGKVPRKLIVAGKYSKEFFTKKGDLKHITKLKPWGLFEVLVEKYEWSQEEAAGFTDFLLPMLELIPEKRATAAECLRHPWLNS
Chain of UniProt Q5VW38 (Q5VW38 whole entry, one chain of several): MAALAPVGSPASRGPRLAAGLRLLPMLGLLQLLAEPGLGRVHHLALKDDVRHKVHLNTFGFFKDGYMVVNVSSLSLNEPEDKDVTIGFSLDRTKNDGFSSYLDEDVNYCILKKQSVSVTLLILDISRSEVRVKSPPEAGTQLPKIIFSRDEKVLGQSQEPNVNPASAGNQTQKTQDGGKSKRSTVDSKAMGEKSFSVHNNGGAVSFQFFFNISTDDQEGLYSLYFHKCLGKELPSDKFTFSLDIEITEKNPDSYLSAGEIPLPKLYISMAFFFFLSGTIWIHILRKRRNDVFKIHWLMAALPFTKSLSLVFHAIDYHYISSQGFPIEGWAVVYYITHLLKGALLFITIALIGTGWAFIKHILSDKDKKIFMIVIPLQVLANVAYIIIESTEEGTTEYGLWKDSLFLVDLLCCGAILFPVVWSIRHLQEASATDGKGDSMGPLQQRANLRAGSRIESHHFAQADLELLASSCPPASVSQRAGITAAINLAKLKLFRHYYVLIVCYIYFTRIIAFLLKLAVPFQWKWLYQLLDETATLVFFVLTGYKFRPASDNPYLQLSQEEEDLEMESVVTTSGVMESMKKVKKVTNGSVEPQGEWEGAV
Chain of UniProt P62191 (P62191 whole entry, one chain of several): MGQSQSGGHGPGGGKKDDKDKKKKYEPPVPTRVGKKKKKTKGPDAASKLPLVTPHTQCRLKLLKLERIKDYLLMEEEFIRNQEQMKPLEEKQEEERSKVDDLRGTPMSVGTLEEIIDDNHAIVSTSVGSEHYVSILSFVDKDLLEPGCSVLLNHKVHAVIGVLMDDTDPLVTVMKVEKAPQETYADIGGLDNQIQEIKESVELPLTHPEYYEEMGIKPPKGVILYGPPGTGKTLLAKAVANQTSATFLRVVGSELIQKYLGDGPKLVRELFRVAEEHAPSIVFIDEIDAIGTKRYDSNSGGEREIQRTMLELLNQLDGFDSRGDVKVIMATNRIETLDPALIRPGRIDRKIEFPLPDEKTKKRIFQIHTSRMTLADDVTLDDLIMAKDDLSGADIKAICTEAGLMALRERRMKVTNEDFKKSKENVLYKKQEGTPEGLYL
Chain of UniProt Q8N2M8 (Q8N2M8 whole entry, one chain of several): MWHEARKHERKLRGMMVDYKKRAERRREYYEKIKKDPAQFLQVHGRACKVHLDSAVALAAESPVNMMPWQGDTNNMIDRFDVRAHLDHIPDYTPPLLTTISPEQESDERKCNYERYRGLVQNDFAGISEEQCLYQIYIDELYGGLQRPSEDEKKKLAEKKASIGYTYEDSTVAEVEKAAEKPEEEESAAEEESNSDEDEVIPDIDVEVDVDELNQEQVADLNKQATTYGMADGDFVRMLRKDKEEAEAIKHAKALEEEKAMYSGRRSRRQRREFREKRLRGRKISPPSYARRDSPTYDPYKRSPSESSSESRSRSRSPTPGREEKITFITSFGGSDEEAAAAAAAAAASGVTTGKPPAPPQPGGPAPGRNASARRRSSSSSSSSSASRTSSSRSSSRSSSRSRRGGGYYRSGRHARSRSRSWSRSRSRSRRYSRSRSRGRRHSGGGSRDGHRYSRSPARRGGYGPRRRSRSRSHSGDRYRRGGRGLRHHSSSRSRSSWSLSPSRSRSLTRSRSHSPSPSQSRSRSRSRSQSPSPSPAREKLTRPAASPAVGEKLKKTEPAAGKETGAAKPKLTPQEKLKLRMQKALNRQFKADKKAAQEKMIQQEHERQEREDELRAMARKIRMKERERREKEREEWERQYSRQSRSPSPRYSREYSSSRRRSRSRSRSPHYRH
Chain of UniProt P43243 (P43243 whole entry, one chain of several): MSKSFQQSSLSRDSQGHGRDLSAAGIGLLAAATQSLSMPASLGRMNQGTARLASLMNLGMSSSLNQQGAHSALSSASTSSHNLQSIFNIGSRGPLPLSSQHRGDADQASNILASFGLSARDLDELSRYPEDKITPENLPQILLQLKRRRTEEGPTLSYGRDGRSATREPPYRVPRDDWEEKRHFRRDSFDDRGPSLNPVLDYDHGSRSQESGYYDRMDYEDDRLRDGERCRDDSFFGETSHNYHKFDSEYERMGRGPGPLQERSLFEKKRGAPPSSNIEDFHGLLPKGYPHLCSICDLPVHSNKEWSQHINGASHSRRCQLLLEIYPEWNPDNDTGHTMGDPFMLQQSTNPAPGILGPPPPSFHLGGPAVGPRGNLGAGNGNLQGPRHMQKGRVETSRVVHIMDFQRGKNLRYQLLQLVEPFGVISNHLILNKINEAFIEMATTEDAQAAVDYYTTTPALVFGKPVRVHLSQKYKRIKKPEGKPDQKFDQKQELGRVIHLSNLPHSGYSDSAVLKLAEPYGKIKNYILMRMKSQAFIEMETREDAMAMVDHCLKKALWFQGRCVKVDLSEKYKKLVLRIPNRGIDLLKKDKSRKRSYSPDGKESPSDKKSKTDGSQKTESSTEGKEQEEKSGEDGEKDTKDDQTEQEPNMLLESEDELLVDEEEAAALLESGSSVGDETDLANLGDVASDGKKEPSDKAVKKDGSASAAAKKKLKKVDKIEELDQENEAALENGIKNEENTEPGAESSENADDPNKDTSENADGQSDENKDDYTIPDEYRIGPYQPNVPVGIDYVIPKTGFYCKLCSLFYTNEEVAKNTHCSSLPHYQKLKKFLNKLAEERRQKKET
Chain of UniProt P02686 (P02686 whole entry, one chain of several): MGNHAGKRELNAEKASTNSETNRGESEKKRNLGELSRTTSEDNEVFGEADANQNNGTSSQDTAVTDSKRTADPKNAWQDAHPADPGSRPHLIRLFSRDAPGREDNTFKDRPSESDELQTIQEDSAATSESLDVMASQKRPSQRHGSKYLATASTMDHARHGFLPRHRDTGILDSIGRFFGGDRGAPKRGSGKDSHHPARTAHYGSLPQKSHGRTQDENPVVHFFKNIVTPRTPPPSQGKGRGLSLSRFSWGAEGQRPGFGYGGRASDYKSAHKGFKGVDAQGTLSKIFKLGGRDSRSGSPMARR
Chain of UniProt Q9BY11 (Q9BY11 whole entry, one chain of several): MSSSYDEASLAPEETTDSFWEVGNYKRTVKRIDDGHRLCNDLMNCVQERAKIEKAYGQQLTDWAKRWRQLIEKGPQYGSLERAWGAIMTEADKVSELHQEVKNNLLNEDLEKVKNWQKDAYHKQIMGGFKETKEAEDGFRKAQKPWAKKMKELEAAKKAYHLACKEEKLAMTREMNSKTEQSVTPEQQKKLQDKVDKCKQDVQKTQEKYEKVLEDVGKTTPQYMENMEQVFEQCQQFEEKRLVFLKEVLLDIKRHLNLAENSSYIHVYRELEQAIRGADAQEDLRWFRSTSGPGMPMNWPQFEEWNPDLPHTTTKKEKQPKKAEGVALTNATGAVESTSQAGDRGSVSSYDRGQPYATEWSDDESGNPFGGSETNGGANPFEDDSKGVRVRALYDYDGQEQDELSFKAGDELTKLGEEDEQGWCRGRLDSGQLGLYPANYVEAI
Chain of UniProt O43633 (O43633 whole entry): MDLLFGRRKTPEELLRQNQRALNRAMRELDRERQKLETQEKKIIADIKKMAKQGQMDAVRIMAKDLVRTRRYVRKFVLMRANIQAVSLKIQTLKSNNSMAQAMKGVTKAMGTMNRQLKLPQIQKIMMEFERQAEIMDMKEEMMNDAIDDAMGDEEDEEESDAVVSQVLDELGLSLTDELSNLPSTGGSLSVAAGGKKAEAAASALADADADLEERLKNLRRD
Chain of UniProt O14735 (O14735 whole entry): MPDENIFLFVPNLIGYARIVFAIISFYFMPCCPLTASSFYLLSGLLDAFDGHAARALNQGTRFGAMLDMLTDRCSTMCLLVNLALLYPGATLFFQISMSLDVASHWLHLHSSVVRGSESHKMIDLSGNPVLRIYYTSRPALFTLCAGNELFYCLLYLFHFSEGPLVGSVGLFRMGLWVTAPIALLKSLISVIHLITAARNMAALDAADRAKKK
Chain of UniProt O15116 (O15116 whole entry): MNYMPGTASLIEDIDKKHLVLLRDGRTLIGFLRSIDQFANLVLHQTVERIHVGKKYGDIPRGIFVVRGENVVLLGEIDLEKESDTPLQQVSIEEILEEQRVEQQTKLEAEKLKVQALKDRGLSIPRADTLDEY

Target	NP40-soluble protein abundance (concentration: 1mM)	NP40-soluble protein abundance (concentration: 2mM)	NP40-soluble protein abundance (concentration: 4mM)	NP40-soluble protein abundance (concentration: 6mM)	NP40-soluble protein abundance (concentration: 8mM)	NP40-soluble protein abundance (concentration: 10mM)
I3L4X7|Q13227|Q13227-2 (UniProt Q13227)	0.982 ± 0.029	1.03 ± 0.059	1.02 ± 0.064	1.08 ± 0.067	1.05 ± 0.019	1.1 ± 0.019
UniProt O14646|O14646-2	1.07 ± 0.052	1.15 ± 0.023	1.23 ± 0.077	1.33 ± 0.14	1.41 ± 0.11	1.49 ± 0.15
F6U236|Q9BY11 (UniProt Q9BY11)	0.978 ± 0.036	1.03 ± 0.057	0.968 ± 0.018	1 ± 0.063	0.978 ± 0.069	0.989 ± 0.054
G3V4X1|P62191|P62191-2 (UniProt P62191)	0.942 ± 0.045	0.906 ± 0.049	0.888 ± 0.079	0.896 ± 0.1	0.882 ± 0.1	0.89 ± 0.12
F8VX10|F8VXI8|Q9H9L4 (UniProt Q9H9L4)	1.01 ± 0.014	1.06 ± 0.033	1.05 ± 0.033	1.02 ± 0.066	1.031 ± 0.0027	1.04 ± 0.044
C5orf51 (UniProt A6NDU8)	1.04 ± 0.014	1.03 ± 0.025	1.01 ± 0.025	0.9735 ± 0.0065	0.953 ± 0.017	0.95 ± 0.05
E9PDF6|O43795|O43795-2 (UniProt O43795)	2.06 ± 0.29	2.04 ± 0.2	2.31 ± 0.29	2.37 ± 0.28	2.45 ± 0.32	2.39 ± 0.27
F8VU90|Q9NYL4|Q9NYL4-2 (UniProt Q9NYL4)	1.01 ± 0.042	1.04 ± 0.043	1.07 ± 0.062	0.997 ± 0.031	0.999 ± 0.084	0.994 ± 0.12
G3V5N8|Q9HBF4|Q9HBF4-3 (UniProt Q9HBF4)	0.991 ± 0.012	0.986 ± 0.035	0.987 ± 0.054	0.96 ± 0.021	0.968 ± 0.0098	0.938 ± 0.047
KPNA4 (UniProt O00629)	1.07 ± 0.029	1.074 ± 0.0097	1.07 ± 0.016	1.03 ± 0.047	1.05 ± 0.051	1.05 ± 0.037
CHMP2A (UniProt O43633)	0.949 ± 0.013	1.02 ± 0.094	0.936 ± 0.021	0.966 ± 0.043	0.971 ± 0.031	0.915 ± 0.078
F5GXC5|H3BUJ1|Q8TB96 (UniProt Q8TB96)	1.01 ± 0.017	1.02 ± 0.054	1.01 ± 0.037	1.008 ± 0.0079	1.01 ± 0.024	0.996 ± 0.023
E7EMP6|Q96FZ2 (UniProt Q96FZ2)	1.06 ± 0.015	1.01 ± 0.032	1.04 ± 0.021	0.9875 ± 0.0043	1.01 ± 0.016	1 ± 0.033
CAND2 (UniProt O75155)	0.973 ± 0.018	0.942 ± 0.027	0.986 ± 0.045	1 ± 0.066	1.01 ± 0.031	1.02 ± 0.023
H7BYF2|Q5JRG1|Q9BVL2|Q9BVL2-2|Q9BVL2-3 (UniProt Q9BVL2)	1.031 ± 0.0089	1.1 ± 0.095	1.04 ± 0.053	1.03 ± 0.033	1.04 ± 0.026	1.11 ± 0.06
A0A0A0MQS2|F5H0Q6 (UniProt Q8N2M8)	1.06 ± 0.049	1.13 ± 0.083	1.04 ± 0.064	1.06 ± 0.1	1.04 ± 0.043	1.06 ± 0.015
CDIPT (UniProt O14735)	0.928 ± 0.062	0.896 ± 0.042	1 ± 0.019	1.01 ± 0.088	1.03 ± 0.073	0.974 ± 0.039
C9J2U0|I3L413|P24864|P24864-2|P24864-3 (UniProt P24864)	0.913 ± 0.0092	0.822 ± 0.076	0.935 ± 0.011	0.936 ± 0.032	0.9933 ± 0.0062	0.953 ± 0.07
A8MXP9|P43243 (UniProt P43243)	1.03 ± 0.033	1.07 ± 0.016	1.05 ± 0.016	1.07 ± 0.042	1.08 ± 0.025	1.1 ± 0.028
UniProt A3KMH1|A3KMH1-3	0.93 ± 0.024	0.858 ± 0.098	0.933 ± 0.025	0.874 ± 0.035	0.879 ± 0.017	0.8557 ± 0.0057
C9JIF9|P13798 (UniProt P13798)	0.953 ± 0.027	0.88 ± 0.061	0.915 ± 0.0095	0.903 ± 0.014	0.909 ± 0.022	0.871 ± 0.04
UniProt O60504-2|O60504	1.03 ± 0.013	0.999 ± 0.018	1.04 ± 0.018	1.03 ± 0.029	1.02 ± 0.029	1.02 ± 0.025
J3KS94|J3QQK6|P02686|P02686-2 (UniProt P02686)	0.968 ± 0.054	0.993 ± 0.035	0.96 ± 0.03	0.928 ± 0.033	0.896 ± 0.013	0.903 ± 0.029
A0A0A0MTG1|A0A0G2JIA5|A0A140T8Y0|A0A140TA35|A0A140TA36|A0A140TA40|A0A140TA45|Q5ST30|Q5ST30-4|A0A0G2JL52|B4E0K6|B7ZL25 (UniProt Q5ST30)	1 ± 0.017	0.992 ± 0.051	0.992 ± 0.02	0.98 ± 0.034	0.979 ± 0.022	0.969 ± 0.04
LSM1 (UniProt O15116)	0.913 ± 0.018	0.961 ± 0.041	0.921 ± 0.0096	0.918 ± 0.023	0.907 ± 0.011	0.897 ± 0.024
G5E994|Q5VW38|Q5VW38-2 (UniProt Q5VW38)	1.026 ± 0.0089	1.01 ± 0.018	0.976 ± 0.02	0.983 ± 0.024	1.01 ± 0.021	1.018 ± 0.0091
UniProt O14523|O14523-2	0.973 ± 0.015	0.988 ± 0.013	0.985 ± 0.037	0.968 ± 0.027	0.97 ± 0.047	1.01 ± 0.06
E9PJF5|G5E9I4|H0YCF7|Q9HCU9 (UniProt Q9HCU9)	1.03 ± 0.018	1.05 ± 0.04	1.01 ± 0.012	1 ± 0.016	0.989 ± 0.041	1.02 ± 0.051
H3BLV9|Q5R363|Q96SB4|Q96SB4-3|Q96SB4-4 (UniProt Q96SB4)	1.08 ± 0.011	1.14 ± 0.035	1.22 ± 0.035	1.29 ± 0.036	1.359 ± 0.011	1.46 ± 0.044
J3KNV1|O60281 (UniProt O60281)	1.02 ± 0.034	1.08 ± 0.024	1.016 ± 0.0028	0.966 ± 0.034	0.968 ± 0.02	0.985 ± 0.041
